Among the test systems are SR leukemia; RPMI-8226 leukemia; OVCAR-8 ovarian; OVCAR-5 ovarian; OVCAR-4 ovarian; SK-OV-3 ovarian; IGROV1 ovarian; OVCAR-3 ovarian; HS 578T breast; NCI/ADR-RES ovarian.
Common to all, as to assay: NCI-60 one-dose screen, 48 h (100 = growth as untreated, 0 = no growth, -100 = all killed)
Conditions in all cases: 10 µM unless noted

Values joined by “and” are separate entries in the source; they are usually repeats but may differ in a detail not shown here. Equal entries are not always repeated. Compounds without any hit were thinned out: in the full panel of roughly 83,000, 20% have a hit.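 Step 1: grow cells in 96-well plates. Step 2: add test compound at a single concentration. Step 3: incubate 48 h. Step 4: record percent growth.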 Active and inactive are the calls of the source. How the source made its calls: active means growth percent below 10; inactive means the rest.

In the case of `OCCN1CCN(CCO)CC1`, the growth was 99.5% (inactive) and 117% (inactive) and 98.8% (inactive) with SR leukemia; 100% (inactive) and 95.5% (inactive) in the test with RPMI-8226 leukemia; 101% (inactive) and 97.4% (inactive) with OVCAR-8 ovarian; 111% (inactive) and 91.2% (inactive) and 105% (inactive) in the test on OVCAR-5 ovarian; 124% (inactive) and 97.7% (inactive) with OVCAR-4 ovarian; 104% (inactive) and 106% (inactive) and 109% (inactive) in the test on SK-OV-3 ovarian. In addition, the growth is 113% (inactive) and 90.8% (inactive) and 112% (inactive) in the test with IGROV1 ovarian; 119% (inactive) and 108% (inactive) and 109% (inactive) in the test with OVCAR-3 ovarian; 106% (inactive) and 98.7% (inactive) and 112% (inactive) in the test with HS 578T breast; 100% (inactive) and 94% (inactive) and 120% (inactive) in the test with NCI/ADR-RES ovarian.
Regarding `Cc1cc(O)c(C(C)C)cc1N`, the growth is 97.1% (inactive) and 115% (inactive) in the test on SR leukemia; 84.3% (inactive) and 92.6% (inactive) in the test on RPMI-8226 leukemia; 99.3% (inactive) and 106% (inactive) with OVCAR-8 ovarian; 101% (inactive) and 103% (inactive) with OVCAR-5 ovarian; 84.5% (inactive) with OVCAR-4 ovarian; 100% (inactive) in the test on SK-OV-3 ovarian. The growth was 103% (inactive) and 114% (inactive) with IGROV1 ovarian; 76.6% (inactive) and 116% (inactive) in the test on OVCAR-3 ovarian; 120% (inactive) and 99.7% (inactive) in the test with HS 578T breast; 102% (inactive) and 98.8% (inactive) in the test on NCI/ADR-RES ovarian.
In the case of `CC1=CCC2CC1C2(C)C` (stereo not given), the growth is 96.9% (inactive) and 91.4% (inactive) in the test on SR leukemia; 137% (inactive) and 120% (inactive) with RPMI-8226 leukemia; 97.7% (inactive) and 95.8% (inactive) with OVCAR-8 ovarian; 80.1% (inactive) and 74.2% (inactive) in the test on OVCAR-5 ovarian; 112% (inactive) and 109% (inactive) in the test on OVCAR-4 ovarian; 114% (inactive) and 99% (inactive) with SK-OV-3 ovarian. Further, the growth is 35.4% (inactive) in the test with IGROV1 ovarian; 89.2% (inactive) and 95.1% (inactive) in the test with OVCAR-3 ovarian; 81.8% (inactive) in the test on HS 578T breast; 102% (inactive) and 81.8% (inactive) in the test with NCI/ADR-RES ovarian.
For `O=[N+]([O-])c1ccc(-n2[nH]nnc2=S)cc1`, the growth is 92.1% (inactive) with SR leukemia; 102% (inactive) in the test with RPMI-8226 leukemia; 107% (inactive) with OVCAR-8 ovarian; 102% (inactive) in the test on OVCAR-5 ovarian; 92% (inactive) in the test on OVCAR-4 ovarian; 103% (inactive) in the test on SK-OV-3 ovarian. Besides, the growth with IGROV1 ovarian was 91.3% (inactive); in the test with OVCAR-3 ovarian, 110% (inactive); with HS 578T breast, 104% (inactive); in the test with NCI/ADR-RES ovarian it was 106% (inactive).
As for `COc1cc(-c2nccc3cc4c(cc23)OCO4)cc(OC)c1OC`, the growth with SR leukemia is 18.5% (inactive) and 35.6% (inactive); in the test with RPMI-8226 leukemia, 37.5% (inactive); in the test on OVCAR-8 ovarian, 48.9% (inactive) and 35.2% (inactive); in the test with OVCAR-5 ovarian it was 66.4% (inactive) and 73.5% (inactive); in the test with OVCAR-4 ovarian it was 79.2% (inactive) and 69% (inactive); in the test on SK-OV-3 ovarian, 23.7% (inactive) and 9.08% (active). Further, the growth is 45.8% (inactive) and 37.7% (inactive) in the test with IGROV1 ovarian; -9.95% (active) and -25.2% (active) in the test on OVCAR-3 ovarian; 18.7% (inactive) and 53.8% (inactive) in the test with HS 578T breast; -3.6% (active) and 8.92% (active) in the test on NCI/ADR-RES ovarian.
`ClC/C=C/CSc1ncnc2nc[nH]c12`: the growth is 74.4% (inactive) in the test on SR leukemia; 98.7% (inactive) in the test with RPMI-8226 leukemia; 106% (inactive) with OVCAR-8 ovarian; 112% (inactive) and 104% (inactive) with OVCAR-5 ovarian; 108% (inactive) and 99% (inactive) in the test on OVCAR-4 ovarian; 95% (inactive) and 107% (inactive) in the test with SK-OV-3 ovarian. Moreover, the growth is 113% (inactive) and 101% (inactive) in the test with IGROV1 ovarian; 119% (inactive) and 114% (inactive) with OVCAR-3 ovarian; 105% (inactive) and 119% (inactive) with HS 578T breast; 106% (inactive) and 108% (inactive) with NCI/ADR-RES ovarian.
With `O=C(/C=C/c1ccccn1)c1ccccc1O`, the growth is 4.76% (active) in the test with SR leukemia; 2.44% (active) and -0.787% (active) in the test with RPMI-8226 leukemia; 54.4% (inactive) and 84.8% (inactive) with OVCAR-8 ovarian; 77.1% (inactive) and 92.3% (inactive) with OVCAR-5 ovarian; 101% (inactive) and 88.2% (inactive) in the test with OVCAR-4 ovarian; 111% (inactive) and 113% (inactive) in the test with SK-OV-3 ovarian. For the same compound, the growth was 38.1% (inactive) and 66.6% (inactive) in the test on IGROV1 ovarian; 84.4% (inactive) and 44.9% (inactive) in the test on OVCAR-3 ovarian; 87.2% (inactive) in the test with HS 578T breast; 73.9% (inactive) and 93.4% (inactive) in the test with NCI/ADR-RES ovarian.
For `Nc1n[nH]c(=S)n1-c1ccc(Cl)cc1`, the growth is 96.6% (inactive) with SR leukemia; 80.8% (inactive) in the test with RPMI-8226 leukemia; 100% (inactive) with OVCAR-8 ovarian; 98.6% (inactive) in the test with OVCAR-5 ovarian; 99.5% (inactive) with OVCAR-4 ovarian; 102% (inactive) in the test with SK-OV-3 ovarian. Also, the growth is 110% (inactive) with IGROV1 ovarian, 100% (inactive) in the test with OVCAR-3 ovarian, 100% (inactive) in the test with HS 578T breast and 100% (inactive) in the test on NCI/ADR-RES ovarian.
Consider `CCN(CC)CCOc1ccc2c(c1)C(=O)c1cc(OCCN(CC)CC)ccc1-2`, for which the growth in the test on SR leukemia was 93% (inactive); with RPMI-8226 leukemia, 67.1% (inactive) and 7.54% (active); in the test on OVCAR-8 ovarian, 46.5% (inactive) and 59.3% (inactive); in the test with OVCAR-5 ovarian, 108% (inactive); with OVCAR-4 ovarian it was 60.7% (inactive) and 40.7% (inactive); in the test with SK-OV-3 ovarian, 90% (inactive) and 87.6% (inactive). The growth with IGROV1 ovarian was 78.3% (inactive); in the test on OVCAR-3 ovarian it was 96.1% (inactive) and 70.5% (inactive); with HS 578T breast it was 97.8% (inactive) and 91.7% (inactive); in the test with NCI/ADR-RES ovarian, 69.7% (inactive) and 70.8% (inactive).

(Values after PubChem BioAssay (NCI).)
